Among all 360,000 compounds or so, about 16,000 (4.4%) were called active. About 9% were inconclusive and are not listed. The list comes from a sample in which actives are over-represented; it also holds similar structures and randomly drawn compounds. A number with no mark means an inactive call. Calls follow the shape of the dose curve; as a rule, active = well fitted inhibition curve with a large enough effect; inconclusive = small, poorly fitted or top-dose-only effect; inactive = no such curve, though single readings can be large or run the other way.
% is scaled to controls: 0 for no effect and ±100 for the full control effect; potency is read from the fitted curve at half-maximal effect.

For this test, the target named is Bromodomain adjacent to zinc finger domain protein 2B (Homo sapiens) (UniProt Q9UIF8). The test can be described thus: qHTS Assay for Inhibitors of BAZ2B. Also: nearly all actives have a fitted effect of over 60% in size. As to conditions: AlphaScreen BAZ2B-H3K14Ac peptide displacement; series mostly up to 114 µM; activity change, negative = inhibition: at the top concentration. The essentials: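 Protein-peptide AlphaScreen: BAZ2B 50 nM, b-H3K14Ac 50 nM, 1x PBS pH 7.4 + 0.01% Tween-20. Preincubation 30 min RT; cpd 30 min RT (top 110 uM); beads 20 min RT, light-protected.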
Chain of Bromodomain adjacent to zinc finger domain protein 2B (Homo sapiens) (Q9UIF8 whole entry, looked up, the tested form may be a part): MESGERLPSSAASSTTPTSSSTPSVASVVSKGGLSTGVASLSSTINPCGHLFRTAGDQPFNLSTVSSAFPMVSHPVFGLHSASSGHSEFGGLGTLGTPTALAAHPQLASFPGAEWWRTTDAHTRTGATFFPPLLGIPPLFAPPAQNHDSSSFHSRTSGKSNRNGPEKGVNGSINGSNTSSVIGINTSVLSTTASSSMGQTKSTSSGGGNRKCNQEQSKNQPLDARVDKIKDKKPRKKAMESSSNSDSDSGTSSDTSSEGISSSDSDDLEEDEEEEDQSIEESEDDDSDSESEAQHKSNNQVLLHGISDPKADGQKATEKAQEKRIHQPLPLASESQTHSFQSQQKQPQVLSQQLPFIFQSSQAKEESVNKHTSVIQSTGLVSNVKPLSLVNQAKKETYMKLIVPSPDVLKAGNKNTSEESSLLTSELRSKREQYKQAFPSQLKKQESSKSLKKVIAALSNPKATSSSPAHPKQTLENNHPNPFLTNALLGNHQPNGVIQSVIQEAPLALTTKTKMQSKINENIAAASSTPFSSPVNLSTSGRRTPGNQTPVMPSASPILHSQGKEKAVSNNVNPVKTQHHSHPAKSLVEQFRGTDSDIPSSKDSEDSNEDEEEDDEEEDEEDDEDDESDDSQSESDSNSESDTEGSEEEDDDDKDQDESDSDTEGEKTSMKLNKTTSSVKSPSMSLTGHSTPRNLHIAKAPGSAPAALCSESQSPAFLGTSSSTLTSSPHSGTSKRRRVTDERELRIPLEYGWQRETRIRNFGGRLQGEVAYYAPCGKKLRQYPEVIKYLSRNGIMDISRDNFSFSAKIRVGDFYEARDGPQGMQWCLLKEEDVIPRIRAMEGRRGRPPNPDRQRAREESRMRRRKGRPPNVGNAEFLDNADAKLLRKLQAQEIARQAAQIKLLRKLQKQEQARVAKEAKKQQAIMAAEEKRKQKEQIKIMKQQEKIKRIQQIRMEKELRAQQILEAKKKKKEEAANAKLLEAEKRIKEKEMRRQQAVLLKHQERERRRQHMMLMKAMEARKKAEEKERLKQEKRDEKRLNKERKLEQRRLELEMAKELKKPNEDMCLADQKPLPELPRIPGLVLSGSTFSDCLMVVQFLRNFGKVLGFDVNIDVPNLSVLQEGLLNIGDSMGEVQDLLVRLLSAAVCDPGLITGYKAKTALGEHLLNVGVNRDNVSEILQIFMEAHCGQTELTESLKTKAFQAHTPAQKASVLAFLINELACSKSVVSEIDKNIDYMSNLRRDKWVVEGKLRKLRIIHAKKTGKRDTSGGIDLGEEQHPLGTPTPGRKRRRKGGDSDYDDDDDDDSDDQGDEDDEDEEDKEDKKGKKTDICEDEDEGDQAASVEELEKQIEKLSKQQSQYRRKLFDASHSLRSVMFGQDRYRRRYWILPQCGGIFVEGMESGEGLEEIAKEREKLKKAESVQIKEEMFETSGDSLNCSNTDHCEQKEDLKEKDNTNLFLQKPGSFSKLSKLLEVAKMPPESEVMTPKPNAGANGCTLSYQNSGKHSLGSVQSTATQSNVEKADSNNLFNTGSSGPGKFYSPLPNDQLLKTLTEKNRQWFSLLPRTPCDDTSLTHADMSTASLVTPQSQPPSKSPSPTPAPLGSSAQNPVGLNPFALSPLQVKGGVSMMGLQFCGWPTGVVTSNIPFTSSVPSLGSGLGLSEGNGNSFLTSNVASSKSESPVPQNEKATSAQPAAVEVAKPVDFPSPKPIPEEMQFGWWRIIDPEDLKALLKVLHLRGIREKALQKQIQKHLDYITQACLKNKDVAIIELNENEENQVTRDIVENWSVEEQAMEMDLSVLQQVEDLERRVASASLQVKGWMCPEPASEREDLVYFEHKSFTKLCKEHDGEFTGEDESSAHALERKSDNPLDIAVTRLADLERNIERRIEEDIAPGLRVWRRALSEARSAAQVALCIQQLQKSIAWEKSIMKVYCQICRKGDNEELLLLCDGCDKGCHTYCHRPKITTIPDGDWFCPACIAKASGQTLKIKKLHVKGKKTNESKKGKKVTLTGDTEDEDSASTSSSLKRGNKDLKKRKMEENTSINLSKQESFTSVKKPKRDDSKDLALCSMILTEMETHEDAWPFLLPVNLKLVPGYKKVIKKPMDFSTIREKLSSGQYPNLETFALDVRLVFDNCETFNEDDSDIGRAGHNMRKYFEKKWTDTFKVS
In general terms: Quantitative high-throughput screening tests each substance at several concentrations.
As to `Cc1cccc(NC(=O)Cn2cc(S(=O)(=O)Cc3ccccc3Cl)c3ccccc32)c1`, the “activity change, negative = inhibition” value was -9.86%.

In the case of `COc1ccccc1CN1CCN(C(c2ccccc2)c2ccccc2)CC1`, the Potency is 79.4 µM (active).

Take `CCOc1ccc(NCCC(=O)c2ccc3c(c2)OCO3)cc1`: the Potency was 39.8 µM (active).

With `Cc1cccc(N2CCN(S(=O)(=O)c3ccc4[nH]c5c(c4c3)CCCCC5)CC2)c1C`, the “activity change, negative = inhibition” value was -8.85% [at 57.1 µM].

In the case of `O=C(NC1CC(=O)N(c2ccc(F)cc2)C1)c1ccc(S(=O)(=O)N2CCCC2)cc1` (stereo not given), the “activity change, negative = inhibition” value is -0.208%.

Turning to `Cc1cc2nc(-c3ccc(NC(=O)c4cccnc4)cc3)oc2cc1C`, the “activity change, negative = inhibition” value is 11.6%.

Turning to `CCCSc1ncc(Cl)c(C(=O)Nc2sc3c(c2C(=O)NCCOC)CCCC3)n1`, the “activity change, negative = inhibition” value was -19.1%.

Regarding `O=C(Cn1c(=O)n(-c2ccc(F)cc2)c(=O)c2sc3ccccc3c21)NC1CCCC1`, the “activity change, negative = inhibition” value is -9.41%.

On to `Cc1ccc(NC(=O)COC(=O)CCc2nc3ccccc3n2-c2ccccc2)c(C)c1`, for which the “activity change, negative = inhibition” value was -4.05%.

As to `Cc1[nH]c2ccccc2c1C(c1ccccc1)c1cccs1` (stereo not given), the “activity change, negative = inhibition” value is 1.62%.

As to `COc1ccc(-c2cc(NCc3ccc(F)cc3)n3cnnc3n2)cc1`, the “activity change, negative = inhibition” value is -2.56%.

With `Cc1nnc(SCC(=O)NCc2ccccc2Cl)c2nn(-c3ccccc3)c(C)c12`, the “activity change, negative = inhibition” value is -11.1%.

As to `CCOC(=O)C1CCCN(CC(=O)Nc2cc(C)c3c(=O)oc4ccccc4c3n2)C1` (stereo not given), the “activity change, negative = inhibition” value was -4.19%.

As to `COc1ccc(CCNc2ncnc3onc(-c4ccc(Cl)cc4)c23)c(OC)c1`, the “activity change, negative = inhibition” value was 12.3% [at 57.1 µM].

For the compound `O=C1N/C(=C/c2cccn2-c2ccccc2)C(=O)N1c1cccc(Cl)c1`, the “activity change, negative = inhibition” value was -0.902%.

With `COc1cc2ccccc2cc1C(=O)Nc1nc(C)c(C(C)=O)s1`, the “activity change, negative = inhibition” value was 6.28%.

Consider `COc1ccccc1-c1nnc(C2CCN(C(=O)c3ccc(Cl)cc3)CC2)o1`, for which the “activity change, negative = inhibition” value is -15%.

As for `Cc1c(-c2cccc(NC(=O)C(C)(C)C)c2)nc2ncccn12`, the “activity change, negative = inhibition” value was 6.49%.

On to `Cc1nn(Cc2ccccc2)c(C)c1C(=O)NCCN1C(=O)S/C(=C\c2ccc(F)cc2)C1=O`, for which the “activity change, negative = inhibition” value is 16.3%.

Consider `COc1ccc(N2C(=O)CS(=O)(=O)C23C(=O)N(Cc2ccc(C)cc2)c2ccccc23)cc1Cl` (stereo not given), for which the “activity change, negative = inhibition” value was 1.71% [at 57.1 µM].

Consider `O=S(=O)(NCc1ccccn1)c1ccc(F)cc1`, for which the “activity change, negative = inhibition” value was -2.51%.

`CCOC(=O)c1c(NC(=O)COc2cc(C)ccc2C(C)C)sc(C)c1C`: the “activity change, negative = inhibition” value is -14.4%.

With `CC(C)(C)n1c(=O)[nH]c2c(c1=O)CCC2`, the “activity change, negative = inhibition” value is -16%.

In the case of `CC(NC(=O)CCc1cn(Cc2ccccc2Cl)c2ccccc12)c1ccccc1` (stereo not given), the “activity change, negative = inhibition” value is -5.03%.

Turning to `O=C(NCc1ccccc1)c1cc(-c2cccc(Cl)c2)on1`, the “activity change, negative = inhibition” value was 5.03%.

Turning to `CCOc1ccc(NC(=O)c2cc3c(=O)n(Cc4cccs4)ccc3nc2C)cc1`, the “activity change, negative = inhibition” value was -15.9%.

For the compound `Brc1ccccc1C1Nc2cccc3cccc(c23)N1`, the Potency is 44.7 µM (active).

Turning to `CC(=O)N1CCN(c2ccc(NCc3ccc(C(C)C)cc3)cc2)CC1`, the Potency was 35.5 µM (active).

On to `COc1ccc(-c2noc(-c3ccc(N4CCN(c5ccccc5)CC4)c([N+](=O)[O-])c3)n2)cc1OC`, for which the “activity change, negative = inhibition” value is -13.6%.

Take `Cc1c(Cl)cccc1NC(=O)C(=O)NCCc1csc2nc(-c3ccccc3F)nn12`: the “activity change, negative = inhibition” value was -7.32%.

Consider `CC(=O)Nc1cc(C(=O)NCc2ccc(F)cc2Cl)ccc1Sc1ccc(Cl)cc1`, for which the “activity change, negative = inhibition” value was -4.28%.

For `COc1cccc(OCCCN2CCCCCC2)c1`, the Potency is 56.2 µM (active).

As for `CCCn1c(NC(=O)C23CC4CC(CC(O)(C4)C2)C3)nc2ccccc21`, the “activity change, negative = inhibition” value was -30.6%.

As to `Cc1ccc(OCC(=O)NCCCNC(=O)c2cccnc2)cc1C`, the “activity change, negative = inhibition” value is -1.83%.

For the compound `O=C(CCCCn1c(=O)c2ccccc2n(CC(=O)Nc2cccc(C(F)(F)F)c2)c1=O)NCc1ccc2c(c1)OCO2`, the “activity change, negative = inhibition” value is 1.18%.

`COc1ccc(C)cc1-n1c(-c2ccc(C)cc2)cc2c1CC(C)(C)CC2=O`: the “activity change, negative = inhibition” value is -31.9%.

For the compound `COC(=O)c1ccc(NC(=O)CSc2n[nH]c(-c3ccccc3)n2)cc1`, the “activity change, negative = inhibition” value was 5.97%.

Regarding `Cc1ccc(CNC(=O)CCc2c(C)nc3nc(CNC(=O)OC(C)(C)C)nn3c2C)cc1`, the “activity change, negative = inhibition” value was 2.01%.

As for `O=C1NN(c2ccccc2)C(=O)/C1=C/c1ccc(-c2cccc(C(=O)O)c2)o1`, the Potency is 44.7 µM (active).

With `CC(CC(=O)N1CCN(c2ccccc2)CC1)c1ccccc1` (stereo not given), the “activity change, negative = inhibition” value is 2.9%.

For `COc1ccccc1OCC(=O)OCc1cc(-c2ccco2)on1`, the “activity change, negative = inhibition” value is 12.1%.

In the case of `CC(C)(C)C(=O)OCc1nc(-c2ccc(O)c(O)c2)cs1`, the Potency is 56.2 µM (active).

For `CCCCN(C)CCNC(=O)CSCc1ccc(C)cc1`, the Potency is 50.1 µM (active).

As for `CCOc1cc2[nH]c(=O)n(Cc3ccc(C(=O)NCCN(CC)CC)cc3)c(=O)c2cc1OCC`, the “activity change, negative = inhibition” value is 1.27%.

Take `Cc1cccc(N2CCN(C3=C(c4ccccc4)C(=O)c4ccccc43)CC2)c1C`: the Potency was 2.24 µM (active).

`COc1ccc(-c2cn3c(n2)sc2cc(C(=O)Nc4ccccc4F)ccc23)cc1`: the “activity change, negative = inhibition” value was -5.78%.

As for `CC(C)(C)c1ccc(NC(=O)COC(=O)CCc2nc3ccccc3c(=O)[nH]2)cc1`, the “activity change, negative = inhibition” value was -28.6%.

With `COc1cccc(/C=C2/SC(=S)N(CC(=O)NC3C=CS(=O)(=O)C3)C2=O)c1` (stereo not given), the “activity change, negative = inhibition” value was -22.7%.

On to `CC1=CC(C)(C)N(C(=O)CSc2nnc(-c3ccccc3)o2)c2ccc(C)cc21`, for which the “activity change, negative = inhibition” value was -12.4%.

On to `CCOC(=O)C1CCCN(C(=O)Cn2ncc3c(C)n(Cc4ccc(F)cc4)c(C)c3c2=O)C1` (stereo not given), for which the “activity change, negative = inhibition” value is 9.72%.

The values above are taken from PubChem BioAssay AID504333 (National Center for Advancing Translational Sciences (NCATS), 2011).
